This note sets out measurements from paper PMC7862700, “An all-to-all approach to the identification of sequence-specific readers for epigenetic DNA modifications on cytosine”.

What all share (test): DAPPL (digital affinity profiling via proximity ligation, sequencing); 10 mM Tris-HCl pH 7.5, 50 mM NaCl, 1 mM DTT, 4% glycerol, room temperature, 30 min; GST-TFs on glutathione beads, 16-mer random dsDNA library, 0.1% formaldehyde crosslink after washing; high values mean tight binding
Common to all, as to conditions: protein: recombinant; tags: N-terminal GST; dsDNA, one strand shown

The target in one test is T1, ERF (Homo sapiens, UniProt P50548 1-548).
T1 sequence: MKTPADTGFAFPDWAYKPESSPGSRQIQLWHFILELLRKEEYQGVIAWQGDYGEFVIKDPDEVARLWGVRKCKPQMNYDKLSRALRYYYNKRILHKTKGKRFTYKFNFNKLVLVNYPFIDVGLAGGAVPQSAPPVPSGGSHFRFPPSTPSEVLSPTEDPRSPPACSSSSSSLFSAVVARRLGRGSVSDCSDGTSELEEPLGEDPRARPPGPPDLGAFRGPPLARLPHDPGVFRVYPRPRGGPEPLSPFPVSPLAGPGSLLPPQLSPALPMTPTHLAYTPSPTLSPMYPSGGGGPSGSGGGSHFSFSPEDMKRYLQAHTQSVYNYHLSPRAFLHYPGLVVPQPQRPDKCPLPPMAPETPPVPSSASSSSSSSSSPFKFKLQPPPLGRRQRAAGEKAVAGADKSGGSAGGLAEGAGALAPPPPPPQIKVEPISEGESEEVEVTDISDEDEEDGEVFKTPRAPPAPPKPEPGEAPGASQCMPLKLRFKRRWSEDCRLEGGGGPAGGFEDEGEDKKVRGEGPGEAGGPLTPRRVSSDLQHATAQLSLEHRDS
Summed up:
(§1)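 Binding signal is given per hexamer as its read frequency for a factor divided by its frequency in the tag-only sample. GST-fused human transcription factors were expressed in yeast, captured on glutathione beads, barcoded with DNA and pooled with that sample, then incubated with 200 nmole of a 16-mer random double-stranded DNA library in Tris/NaCl/DTT/glycerol buffer for 30 min at room temperature. The pools were then washed, crosslinked, proximity-ligated, amplified by PCR and sequenced on an Illumina NextSeq500.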

The next test concerns the target T2, ETV3L (Homo sapiens, UniProt Q6ZN32 1-361).
T2 sequence: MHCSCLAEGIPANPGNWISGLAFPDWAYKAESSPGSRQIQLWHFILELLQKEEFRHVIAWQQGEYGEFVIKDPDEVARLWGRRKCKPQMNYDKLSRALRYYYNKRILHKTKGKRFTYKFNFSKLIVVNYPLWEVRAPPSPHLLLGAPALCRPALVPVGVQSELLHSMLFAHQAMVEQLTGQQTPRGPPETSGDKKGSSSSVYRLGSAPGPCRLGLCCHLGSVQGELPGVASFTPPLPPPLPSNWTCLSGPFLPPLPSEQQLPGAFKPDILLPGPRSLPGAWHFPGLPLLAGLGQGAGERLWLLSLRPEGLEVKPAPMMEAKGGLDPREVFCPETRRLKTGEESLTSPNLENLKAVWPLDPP
The method, boiled down: as §1

For a further test, the target named is T3, ETS2 (Homo sapiens, UniProt P15036 1-469).
T3 sequence: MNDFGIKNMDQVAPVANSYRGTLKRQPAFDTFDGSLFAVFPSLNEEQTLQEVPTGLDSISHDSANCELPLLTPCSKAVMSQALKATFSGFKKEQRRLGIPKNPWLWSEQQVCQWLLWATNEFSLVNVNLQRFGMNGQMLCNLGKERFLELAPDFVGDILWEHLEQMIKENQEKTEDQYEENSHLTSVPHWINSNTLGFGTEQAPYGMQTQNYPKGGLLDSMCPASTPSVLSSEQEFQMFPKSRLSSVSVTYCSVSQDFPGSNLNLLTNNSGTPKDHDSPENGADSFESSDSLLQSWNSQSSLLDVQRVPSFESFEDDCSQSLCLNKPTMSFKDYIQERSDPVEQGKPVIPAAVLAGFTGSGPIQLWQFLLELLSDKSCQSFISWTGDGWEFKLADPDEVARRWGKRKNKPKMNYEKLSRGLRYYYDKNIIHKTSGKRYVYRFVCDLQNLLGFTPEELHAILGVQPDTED
The method, boiled down: as §1

A further test addresses T4, SPDEF (Homo sapiens, UniProt O95238 1-335).
T4 sequence: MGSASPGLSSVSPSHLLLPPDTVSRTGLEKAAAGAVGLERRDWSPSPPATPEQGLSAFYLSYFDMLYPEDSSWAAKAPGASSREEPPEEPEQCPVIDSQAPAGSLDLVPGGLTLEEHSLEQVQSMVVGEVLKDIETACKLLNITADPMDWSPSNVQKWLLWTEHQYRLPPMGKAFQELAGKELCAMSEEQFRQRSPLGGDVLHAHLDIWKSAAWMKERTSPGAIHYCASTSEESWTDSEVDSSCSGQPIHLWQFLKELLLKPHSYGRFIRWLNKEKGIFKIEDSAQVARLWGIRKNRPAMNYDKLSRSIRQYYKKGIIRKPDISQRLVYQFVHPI
The method, boiled down:
as §1

Another test has as its target T5, ETV7 (Homo sapiens, UniProt Q9Y603 1-341).
T5 sequence: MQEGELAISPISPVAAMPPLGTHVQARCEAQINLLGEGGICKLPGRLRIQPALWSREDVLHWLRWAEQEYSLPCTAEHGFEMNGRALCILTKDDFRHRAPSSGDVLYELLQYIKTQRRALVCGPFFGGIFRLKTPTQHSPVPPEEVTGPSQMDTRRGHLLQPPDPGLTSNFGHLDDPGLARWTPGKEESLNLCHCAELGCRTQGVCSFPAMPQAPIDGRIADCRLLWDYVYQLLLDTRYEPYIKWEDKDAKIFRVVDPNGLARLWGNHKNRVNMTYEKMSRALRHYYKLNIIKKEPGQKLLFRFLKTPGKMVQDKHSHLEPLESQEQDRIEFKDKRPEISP
The method, boiled down: as §1

The target in another test is T6, ELF5 (Homo sapiens, UniProt Q9UKW6-2 1-255).
T6 sequence: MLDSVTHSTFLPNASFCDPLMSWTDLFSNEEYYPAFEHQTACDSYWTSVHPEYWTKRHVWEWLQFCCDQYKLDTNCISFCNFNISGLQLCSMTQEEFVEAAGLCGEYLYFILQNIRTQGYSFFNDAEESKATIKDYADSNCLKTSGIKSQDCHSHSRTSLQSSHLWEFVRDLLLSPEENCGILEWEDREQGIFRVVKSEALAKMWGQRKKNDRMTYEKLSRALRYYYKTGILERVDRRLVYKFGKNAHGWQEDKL
The method, boiled down: as §1

Another test concerns the target T7, ETV3 (Homo sapiens, UniProt P41162-2 1-143).
T7 sequence: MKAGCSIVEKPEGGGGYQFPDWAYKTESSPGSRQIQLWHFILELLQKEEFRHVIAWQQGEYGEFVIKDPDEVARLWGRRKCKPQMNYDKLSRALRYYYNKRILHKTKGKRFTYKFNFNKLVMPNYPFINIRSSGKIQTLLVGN
The method, boiled down: as §1

Another test concerns the target ETV6 (Homo sapiens, UniProt P41212 1-452). Summed up: as §1

Sequence of ETV6 (P41212 whole entry): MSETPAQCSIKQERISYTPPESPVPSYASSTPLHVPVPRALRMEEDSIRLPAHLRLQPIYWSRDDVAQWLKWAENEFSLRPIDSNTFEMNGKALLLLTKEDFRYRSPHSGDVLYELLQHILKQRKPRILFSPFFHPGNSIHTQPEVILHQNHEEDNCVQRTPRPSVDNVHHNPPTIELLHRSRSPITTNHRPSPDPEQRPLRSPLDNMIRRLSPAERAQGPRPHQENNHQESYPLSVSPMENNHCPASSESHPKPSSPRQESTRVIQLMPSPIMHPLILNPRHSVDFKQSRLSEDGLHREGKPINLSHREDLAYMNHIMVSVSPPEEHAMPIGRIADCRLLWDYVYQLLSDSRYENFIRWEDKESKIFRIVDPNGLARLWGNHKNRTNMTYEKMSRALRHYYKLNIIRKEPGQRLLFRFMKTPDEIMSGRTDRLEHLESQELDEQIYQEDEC

In the case of AATGGC, the binding signal is 1.25 fold enrichment (6-mer frequency, TF over GST control) in the test with ERF; 1.3 fold enrichment (6-mer frequency, TF over GST control) with ETV3L; 1.39 fold enrichment (6-mer frequency, TF over GST control) with ETS2; 1.29 fold enrichment (6-mer frequency, TF over GST control) with SPDEF; 1.32 fold enrichment (6-mer frequency, TF over GST control) with ETV7; 1.44 fold enrichment (6-mer frequency, TF over GST control) with ELF5. Besides, the binding signal in the test with ETV3 was 1.41 fold enrichment (6-mer frequency, TF over GST control); with ETV6, 1.51 fold enrichment (6-mer frequency, TF over GST control).

As for AGCTTA, the binding signal was 1.2 fold enrichment (6-mer frequency, TF over GST control) with ERF; 1.08 fold enrichment (6-mer frequency, TF over GST control) with ETV3L; 1.15 fold enrichment (6-mer frequency, TF over GST control) in the test with ETS2; 1.17 fold enrichment (6-mer frequency, TF over GST control) with SPDEF; 1.15 fold enrichment (6-mer frequency, TF over GST control) with ETV7; 1.08 fold enrichment (6-mer frequency, TF over GST control) with ELF5. The binding signal is 1.17 fold enrichment (6-mer frequency, TF over GST control) in the test with ETV3 and 1.05 fold enrichment (6-mer frequency, TF over GST control) in the test with ETV6.

As for TGCTAA, the binding signal in the test with ERF was 1.13 fold enrichment (6-mer frequency, TF over GST control); with ETV3L, 1.25 fold enrichment (6-mer frequency, TF over GST control); in the test with ETS2, 1.34 fold enrichment (6-mer frequency, TF over GST control); with SPDEF it was 1.32 fold enrichment (6-mer frequency, TF over GST control); in the test with ETV7 it was 1.28 fold enrichment (6-mer frequency, TF over GST control); in the test with ELF5, 1.25 fold enrichment (6-mer frequency, TF over GST control). Further, the binding signal was 1.22 fold enrichment (6-mer frequency, TF over GST control) with ETV3 and 1.29 fold enrichment (6-mer frequency, TF over GST control) with ETV6.

On to CCCCCT, for which the binding signal with ERF was 1.38 fold enrichment (6-mer frequency, TF over GST control); with ETV3L it was 1.23 fold enrichment (6-mer frequency, TF over GST control); with ETS2 it was 1.14 fold enrichment (6-mer frequency, TF over GST control); with SPDEF, 1.05 fold enrichment (6-mer frequency, TF over GST control); with ETV7 it was 1.17 fold enrichment (6-mer frequency, TF over GST control); in the test with ELF5, 1.37 fold enrichment (6-mer frequency, TF over GST control). In addition, the binding signal with ETV3 is 1.27 fold enrichment (6-mer frequency, TF over GST control); in the test with ETV6, 1.15 fold enrichment (6-mer frequency, TF over GST control).

Take ATTTAC: the binding signal is 1.27 fold enrichment (6-mer frequency, TF over GST control) with ERF; 1.18 fold enrichment (6-mer frequency, TF over GST control) with ETV3L; 1.28 fold enrichment (6-mer frequency, TF over GST control) with ETS2; 1.21 fold enrichment (6-mer frequency, TF over GST control) in the test with SPDEF; 1.28 fold enrichment (6-mer frequency, TF over GST control) with ETV7; 1.25 fold enrichment (6-mer frequency, TF over GST control) in the test with ELF5. Further, the binding signal in the test with ETV3 is 1.29 fold enrichment (6-mer frequency, TF over GST control); in the test with ETV6 it was 1.18 fold enrichment (6-mer frequency, TF over GST control).

For the sequence TATCCA, the binding signal in the test with ERF was 1.27 fold enrichment (6-mer frequency, TF over GST control); in the test with ETV3L, 1.28 fold enrichment (6-mer frequency, TF over GST control); with ETS2, 1.28 fold enrichment (6-mer frequency, TF over GST control); with SPDEF, 1.21 fold enrichment (6-mer frequency, TF over GST control); with ETV7, 1.34 fold enrichment (6-mer frequency, TF over GST control); with ELF5, 1.27 fold enrichment (6-mer frequency, TF over GST control). The binding signal with ETV3 was 1.23 fold enrichment (6-mer frequency, TF over GST control); with ETV6 it was 1.2 fold enrichment (6-mer frequency, TF over GST control).

With GCTAGC, the binding signal with ERF was 1.2 fold enrichment (6-mer frequency, TF over GST control); with ETV3L it was 1.35 fold enrichment (6-mer frequency, TF over GST control); with ETS2, 1.2 fold enrichment (6-mer frequency, TF over GST control); with SPDEF, 1.13 fold enrichment (6-mer frequency, TF over GST control); in the test with ETV7, 1.24 fold enrichment (6-mer frequency, TF over GST control); in the test with ELF5, 1.15 fold enrichment (6-mer frequency, TF over GST control). In addition, the binding signal is 1.16 fold enrichment (6-mer frequency, TF over GST control) with ETV3 and 1.09 fold enrichment (6-mer frequency, TF over GST control) in the test with ETV6.

Take CAATAA: the binding signal with ERF is 1.15 fold enrichment (6-mer frequency, TF over GST control); in the test with ETV3L, 1.13 fold enrichment (6-mer frequency, TF over GST control); with ETS2 it was 1.19 fold enrichment (6-mer frequency, TF over GST control); with SPDEF, 1.05 fold enrichment (6-mer frequency, TF over GST control); in the test with ETV7 it was 1.06 fold enrichment (6-mer frequency, TF over GST control); with ELF5, 1.06 fold enrichment (6-mer frequency, TF over GST control). Also, the binding signal in the test with ETV3 is 1.14 fold enrichment (6-mer frequency, TF over GST control); with ETV6 it was 1.12 fold enrichment (6-mer frequency, TF over GST control).
